# The source made the active and inactive calls. No cut-off is given here; in the data, nearly all actives have IC50 up to about 87 µM.
# Test: rhodamine 123 fluorescence quenching, dose response, artefact control for mitochondrial permeability transition pore inhibitor project, biochemical, dry powder samples (AID 720723)
# Details: Rhodamine 123 fluorescence quenching counterscreen, cell-free
row,SMILES,IC50
1,CNCCC=C1c2ccccc2CCc2ccccc21,> 100 µM (inactive)
2,COCCCNCCCOc1ccc(Cl)cc1C(C)(C)C,42.3 µM (active)
3,CCN(CC)c1ccc(NC(=O)c2cc(Cl)ccc2OC)cc1,41.2 µM (active)
4,N=c1sccn1CC(=O)Nc1cccc(Oc2ccccc2)c1,54.4 µM (active)
5,C=CCNCCOc1ccc(C(C)(C)c2ccccc2)cc1,41.6 µM (active)
6,C=CCNCCOCCOc1ccc(Cl)cc1C(C)(C)C,21.9 µM (active)
7,N#Cc1c(NCCN)nc(-c2ccco2)c2c1CCCC2,82.5 µM (active)
8,Cc1ccc2nc(N(CCN(C)C)C(=O)/C=C/c3cccs3)sc2c1,> 100 µM (inactive)
9,CC1CCCN(CCC(=O)c2ccc(Br)cc2)C1 (stereo not drawn),85.8 µM (active)
10,O=C(CC1NCCc2ccccc21)Nc1ccc(Cl)cc1 (stereo not drawn),82.4 µM (active)
11,COc1ccc(Cl)cc1C(=O)Nc1ccc(CN2CCCCC2)cc1,85.9 µM (active)
12,Cc1cc(C)c2nc(N(CCCN(C)C)C(=O)C3=COCCO3)sc2c1,> 101 µM (inactive)
13,Cc1cc(C)c2nc(N(CCCN(C)C)C(=O)c3ccc(S(=O)(=O)N4CCCCCC4)cc3)sc2c1,20.9 µM (active)
14,CN1CCC[C@@H]1CCO[C@](C)(c1ccccc1)c1ccc(Cl)cc1,27.5 µM (active)
15,C=CCNCCCOc1ccc(C)cc1Br,69.6 µM (active)
16,CN(C)CCCN1c2ccccc2Sc2ccc(Cl)cc21,> 100 µM (inactive)
17,COc1cc(CNCCO)cc(Cl)c1OCc1ccccc1Cl,31.5 µM (active)
18,COC(=O)c1c(NC(=O)C2CCCCC2)sc2c1CC(C)(C)NC2(C)C,48.1 µM (active)
